Test results published in PubChem BioAssay (NCATS).
Results filed as inconclusive are left out. The source made the active and inactive calls. Calls follow the shape of the dose curve; as a rule, active = well fitted inhibition curve with a large enough effect; inconclusive = small, poorly fitted or top-dose-only effect; inactive = flat fitted curve, though single readings scatter.

Key:
Experiment in all cases: qHTS profiling for inhibitors of Plasmodium falciparum proliferation (AID 504749); also: nearly all actives have a fitted effect of over 60% in size
Details in all cases: P. falciparum in erythrocytes, SYBR Green DNA, 72 h; series mostly up to 28.7 µM
AS120 = test system: AS120
Procedure, shortened: (§1)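 SYBR Green fluorescence of parasite DNA, read after lysis and overnight dark incubation, measured growth over 72 h in erythrocyte culture at 0.3% parasitemia and 2.5% hematocrit. Data normalised to DMSO and 0.29 uM artemisinin, with plate-drift correction.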

ATS189 = test system: ATS189
Procedure, shortened: as §1

ATS95 = test system: ATS95
Procedure, shortened: as §1

C2A = test system: C2A
Procedure, shortened: as §1

CP185 = test system: CP185
Procedure, shortened: as §1

CP191 = test system: CP191
Procedure, shortened: as §1

CP192 = test system: CP192
Procedure, shortened: as §1

CP194 = test system: CP194
Procedure, shortened: as §1

CP201 = test system: CP201
Procedure, shortened: as §1

CP203 = test system: CP203
Procedure, shortened: as §1

CP211 = test system: CP211
Procedure, shortened: as §1

CP215 = test system: CP215
Procedure, shortened: as §1

CP217 = test system: CP217
Procedure, shortened: as §1

CP237 = test system: CP237
Procedure, shortened: as §1

CP238 = test system: CP238
Procedure, shortened: as §1

CP247 = test system: CP247
Procedure, shortened: as §1

CP250 = test system: CP250
Procedure, shortened: as §1

CP252 = test system: CP252
Procedure, shortened: as §1

CP256 = test system: CP256
Procedure, shortened: as §1

CP260 = test system: CP260
Procedure, shortened: as §1

Measured: Potency
Potency is read from the fitted curve at half-maximal effect.

O=C(O)[C@H](CC(=O)N1C[C@H]2CCCC[C@H]2C1)Cc1ccccc1
inactive: all assays above

O=C(O)/C=C/C(O)c1ccc(Cl)cc1 (stereo not given)
inactive: all assays above

CN1CCN(c2cc3c(nn2)Oc2ccccc2N3C)CC1
inactive: all assays above

c1ccc2sc(SSc3nc4ccccc4s3)nc2c1
inactive: all assays above

Nc1ccc(O)c(C(=O)O)c1
inactive: all assays above

O=C(/C=C/c1ccccc1)NCCO
inactive: all assays above

CCCCCCCCCCCCCCCC(=O)OC(C)C
inactive: all assays above

Cc1ccccc1CNc1ncnc2c1ncn2C1OC(CO)C(O)C1O (stereo not given)
inactive: all assays above

COc1cc(/C=C/C(=O)N2CCN(CC(=O)N3CCCC3)CC2)cc(OC)c1OC
not listed: AS120
inactive: all other assays above

C=CCCCCCCCCC(=O)O
inactive: all assays above

O=C(O)c1ccccc1Nc1cccc(C(F)(F)F)c1
not listed: CP191 | CP192
inactive: all other assays above

O=C(CCN1CCN(CCO)CC1)N1c2ccccc2Sc2ccc(C(F)(F)F)cc21
inactive: ATS95 | CP192 | CP201 | CP203 | CP215
active: AS120 14.1 µM | ATS189 11.2 µM | CP191 4.47 µM | CP237 10 µM | CP256 11.2 µM | CP260 11.2 µM

CN1[C@@H]2CC[C@H]1CC(OC(c1ccccc1)c1ccccc1)C2 (stereo not given in full)
active: AS120 12.6 µM | ATS95 12.6 µM | CP191 8.91 µM | CP217 12.6 µM | CP256 12.6 µM
inactive: C2A | CP192 | CP250 | CP260

C=C(Nc1ccc(OCC)cc1)Nc1ccc(OCC)cc1
inactive: all assays above

c1ccc2sc(SN3CCOCC3)nc2c1
not listed: AS120 | CP260
inactive: all other assays above

CCOc1ccc2nc(S(N)(=O)=O)sc2c1
not listed: ATS95 | CP211
inactive: all other assays above

Nc1ccc(C(=O)O)c(O)c1
not listed: CP203
inactive: all other assays above

CCCSc1ccc2nc(NC(=O)OC)[nH]c2c1
not listed: CP191 | CP194 | CP247
inactive: all other assays above

CN1[C@@H](CC(=O)c2ccccc2)CCC[C@H]1C[C@H](O)c1ccccc1
inactive: C2A | CP201 | CP203 | CP211 | CP247 | CP250
active: AS120 12.6 µM | CP237 7.94 µM

CN(C)c1ccc(C(=C2C=CC(=[N+](C)C)C=C2)c2ccccc2)cc1
active: AS120 11.2 µM | ATS189 7.94 µM | C2A 12.6 µM | CP191 7.94 µM | CP203 10.7 µM | CP217 11.2 µM | CP237 8.91 µM | CP247 6.31 µM | CP250 11.2 µM | CP252 12.6 µM | CP256 10 µM | CP260 7.08 µM
inactive: CP192

CC(=O)[C@]1(O)Cc2c(O)c3c(c(O)c2[C@@H](O[C@H]2C[C@H](N)[C@H](O)[C@H](C)O2)C1)C(=O)c1c(O)cccc1C3=O
active: AS120 7.94 µM | ATS189 10 µM | ATS95 7.08 µM | CP191 6.31 µM | CP192 13.5 µM | CP194 13.5 µM | CP203 9.53 µM | CP211 10.7 µM | CP215 12 µM | CP237 2.51 µM | CP247 5.62 µM | CP250 11.2 µM | CP260 3.55 µM

CCOC(=O)c1ccccc1O
not listed: CP250
inactive: all other assays above

Oc1c(Br)cc(Br)c2cccnc12
not listed: AS120
inactive: all other assays above

C[S+](CC[C@H](N)C(=O)O)C[C@H]1O[C@@H](n2cnc3c(N)ncnc32)[C@H](O)[C@@H]1O (stereo not given in full)
inactive: AS120 | C2A | CP192 | CP194 | CP201 | CP203 | CP211 | CP215 | CP237 | CP252 | CP260

COC(=O)C1=C(C)NC(C)=C(C(=O)OCC(C)C)C1c1ccccc1[N+](=O)[O-] (stereo not given)
active: AS120 10 µM | CP191 12.6 µM | CP256 10 µM

COc1ccc(-c2cc(=S)ss2)cc1
not listed: CP203
inactive: all other assays above

Nc1cc(-c2ccncc2)c[nH]c1=O
inactive: all assays above

O=C1CN(/N=C/c2ccc(-c3ccc([N+](=O)[O-])cc3)o2)C(=O)N1
active: CP191 7.08 µM | CP247 4.47 µM
not listed: CP201 | CP215 | CP237
inactive: all other assays above

Cc1[nH]cnc1CN1CCc2c(c3ccccc3n2C)C1=O
inactive: all assays above

O=C(O)c1cc(O)c(O)c(O)c1
active: CP250 5.62 µM
not listed: C2A | CP191 | CP237 | CP247 | CP260
inactive: all other assays above

O=C(OCc1ccccc1)c1ccccc1
active: CP260 3.16 µM
not listed: CP237
inactive: all other assays above
